# Reference: PubChem BioAssay AID1259245 (Vanderbilt High Throughput Screening Facility, 2017)
# In all, about 40,000 compounds went through this assay and about 1,400 (3.5%) were called active.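 Rule for the calls: active = any of four per-well response measures lying three or more SD from its plate-wide compound average, in either direction; inactive = the rest, inconclusive results apart.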 Many of the other results were omitted from the sample, so actives are more common in it than they were.
# Target: Voltage-dependent calcium channel gamma-2 subunit (Mus musculus) + Glutamate receptor 2 (Rattus norvegicus) (UniProt O88602+P19491)
# Sequence (O88602 whole entry, looked up): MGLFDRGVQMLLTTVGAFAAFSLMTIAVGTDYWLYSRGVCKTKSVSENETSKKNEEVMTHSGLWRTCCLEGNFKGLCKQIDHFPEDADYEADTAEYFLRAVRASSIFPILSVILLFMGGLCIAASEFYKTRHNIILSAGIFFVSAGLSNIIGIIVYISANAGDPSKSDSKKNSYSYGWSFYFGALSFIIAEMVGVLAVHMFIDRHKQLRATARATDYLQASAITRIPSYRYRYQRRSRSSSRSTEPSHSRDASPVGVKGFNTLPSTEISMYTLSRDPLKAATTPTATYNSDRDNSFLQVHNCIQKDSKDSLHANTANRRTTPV
# Sequence (P19491 whole entry, looked up): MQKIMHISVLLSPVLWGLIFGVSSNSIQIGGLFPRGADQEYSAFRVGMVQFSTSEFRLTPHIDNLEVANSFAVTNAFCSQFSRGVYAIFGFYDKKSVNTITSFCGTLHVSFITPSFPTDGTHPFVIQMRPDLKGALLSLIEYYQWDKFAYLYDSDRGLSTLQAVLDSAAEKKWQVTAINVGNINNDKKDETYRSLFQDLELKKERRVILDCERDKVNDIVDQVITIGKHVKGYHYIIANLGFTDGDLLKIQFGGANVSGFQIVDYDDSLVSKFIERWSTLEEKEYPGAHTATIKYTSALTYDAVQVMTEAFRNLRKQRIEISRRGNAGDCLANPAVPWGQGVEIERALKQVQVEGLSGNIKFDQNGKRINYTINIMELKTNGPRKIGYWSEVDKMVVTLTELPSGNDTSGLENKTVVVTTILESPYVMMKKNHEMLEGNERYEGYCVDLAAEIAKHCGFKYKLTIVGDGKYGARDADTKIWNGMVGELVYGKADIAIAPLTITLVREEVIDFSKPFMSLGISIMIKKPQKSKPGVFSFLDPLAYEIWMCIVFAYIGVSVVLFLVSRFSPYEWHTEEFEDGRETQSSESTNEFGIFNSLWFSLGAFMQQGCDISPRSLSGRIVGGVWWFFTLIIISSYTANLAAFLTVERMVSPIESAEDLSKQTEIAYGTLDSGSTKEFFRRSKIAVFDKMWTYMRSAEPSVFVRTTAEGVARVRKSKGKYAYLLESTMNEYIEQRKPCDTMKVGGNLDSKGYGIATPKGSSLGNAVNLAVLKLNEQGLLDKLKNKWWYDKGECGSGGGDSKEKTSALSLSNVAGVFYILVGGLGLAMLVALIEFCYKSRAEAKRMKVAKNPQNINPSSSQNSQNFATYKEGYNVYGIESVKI
# Test: AMPAR-TARP gamma-2 complex positive or negative modulation – cell-based, membrane potential dye, primary screen (AID 1259245)
# Conditions: HEK293 GluA2+stargazin, membrane potential dye (FDSS), glutamate EC50, at 30 µM, hits were called plate by plate, in both directions; compound max-min signal: compound-alone response (agonism); glutamate slope, % of max: measured here: glutamate response slope, % max
Structure (SMILES),compound max-min signal,"glutamate response, % of max","glutamate slope, % of max"
O=C(NCCCN1CCCC1=O)C(=O)Nc1c2c(nn1-c1cccc(Cl)c1)CSC2,0.0244,21.6% (inactive),47%
CCOc1ccc2nc(NC(=O)c3ccc(S(=O)(=O)Nc4cccnc4)o3)sc2c1,0.179,32% (active),55.6%
COC(=O)c1c(NC(=O)CC2NCCNC2=O)sc(C)c1C (stereo unspecified),0.0942,53% (active),55.8%
COc1ccc(NC(C)=O)cc1NC(=O)CCCn1nc(-c2ccccc2)ccc1=O,0.08,33.8% (inactive),52.7%
CCN1C(SCC(=O)Nc2cccc(Cl)c2)=NS(=O)(=O)c2ccccc21,0.0878,38% (inactive),62%
COc1cccc(-c2noc(C3CCN(S(=O)(=O)c4ccc(C)cc4)CC3)n2)c1OC,0.0999,28.5% (inactive),52.6%
Cc1cc(C)c(NC(=O)CN2CCN(c3nccn3-c3ccccc3F)CC2)c(C)c1,0.0429,8.38% (inactive),22.6%
CC(C)Sc1ccc(C(=O)Nc2nc(-c3ccccn3)cs2)cc1,0.135,-1.73% (active),2.45%
CCn1nnc2c(N3CCN(CC(=O)Nc4c(C)cc(C)cc4C)CC3)ncnc21,0.0423,21.5% (inactive),39.9%
CCOc1ccccc1C(=O)N1CCN(c2ccc(-c3ccccn3)nn2)CC1,0.189,31.9% (active),43.1%
O=C(NCc1ccc(Cl)cc1)C(=O)NCc1c(F)cccc1F,0.122,54.4% (inactive),66.8%
CN(C)S(=O)(=O)NCC#CCN1CCc2ccccc2C1,0.0659,38.5% (inactive),57.8%
COc1ccc(N2C(=O)/C(=C/c3ccncc3)SC2=S)cc1,0.061,31.6% (inactive),49.4%
COc1ccc(S(=O)(=O)NCC(c2cccn2C)N2CCOCC2)cc1OC (stereo unspecified),0.0786,34.5% (inactive),60.4%
CC(=O)Nc1cccc(NC(=O)C(=O)NCC2CCN(Cc3ccco3)CC2)c1,0.0762,50.2% (inactive),68.9%
CCOc1ccc2c(=O)c(Oc3ccccc3Br)coc2c1,0.0905,40.8% (inactive),58.4%
COc1cc(C)c(C)cc1S(=O)(=O)NCC(O)c1ccc(C(F)(F)F)cc1 (stereo unspecified),0.216,20.5% (active),36%
O=C(NCC1(c2cccs2)CC1)Nc1c(F)cccc1F,0.107,24.4% (inactive),44%
COC(=O)Cn1c(=O)c2c(nc3n(-c4ccccc4C)c(C)c(C)n23)n(C)c1=O,0.0754,36.6% (inactive),56.4%
COc1cccc(CNC(=O)C(=O)Nc2cc([N+](=O)[O-])ccc2C)c1,0.135,41.7% (inactive),61.5%
Cc1ccc(S(=O)(=O)Nc2ccccc2C(=O)Nc2ccc3c4c(cccc24)CC3)cc1,0.105,43.6% (inactive),62.4%
CCC(C(=O)Nc1cc(C)nn1-c1nc2c(cnn2-c2ccccc2)c(=O)[nH]1)c1ccccc1 (stereo unspecified),0.102,34.9% (inactive),55.6%
Cc1nc(-c2ccccc2)sc1C(=O)NCCOc1ccc2nnc(-c3ccccc3)n2n1,0.0398,37.1% (inactive),49.7%
COc1cc(CN2CCN(c3nccn3C)CC2)cc(OC)c1,0.0438,12.8% (inactive),27.6%

Structure (SMILES),compound max-min signal,"glutamate response, % of max","glutamate slope, % of max"
Cc1ccc(C(=O)Nc2ccc(SCC(=O)NCc3ccc4c(c3)OCO4)nn2)cc1,0.0549,27.8% (inactive),49.8%
COc1ccc2cc(CNc3ccccc3)c(=O)n(CC(=O)Nc3ccccc3OC)c2c1,0.0876,-1.71% (active),4.4%
COC(=O)N1CCC(CNC(=O)c2ccc(F)cc2)CC1,0.0851,46.6% (inactive),66.5%
Cn1cnc2cc(OC(=O)c3ccc(=O)[nH]n3)ccc21,0.276,33% (active),52.5%
Cc1cc(C)n(CCNC(=O)/C=C/c2cccs2)n1,0.131,25.6% (inactive),56.8%
COc1nn(C)cc1C(=O)NCCN1CCN(S(C)(=O)=O)CC1,0.0954,49.7% (inactive),63.9%
O=C(NCC(O)(c1ccccc1)C1CC1)c1ccccc1Br (stereo unspecified),0.0722,13.9% (inactive),40%
CC(O)(CNC(=O)NCc1ccc(F)cc1)c1ccc(-c2ccccc2)cc1 (stereo unspecified),0.113,15.8% (inactive),57.2%
Cc1c(-c2ccccc2)c(=O)oc2c3c(ccc12)OCN(Cc1cccnc1)C3,0.117,15.5% (inactive),35%
O=C(CCCn1nc(-c2ccc(Cl)cc2)ccc1=O)Nc1ccc(F)c(F)c1,0.175,35.4% (inactive),51.5%
Cn1nnc2c(N3CCN(C(=O)c4cc5ccccc5o4)CC3)ncnc21,0.0567,24.9% (inactive),41.7%
CSc1ccccc1NC(=O)c1nc(-c2cnccn2)no1,0.143,23.2% (inactive),49.2%
COc1ccc(SCCC(=O)N2CCN(c3nc4ccc(F)cc4s3)CC2)cc1,0.0995,50.5% (inactive),60.6%
COc1ccccc1CCNC(=O)C(=O)Nc1cc([N+](=O)[O-])ccc1C,0.125,47.7% (inactive),62.3%
CCOc1ccc2nc(NC(=O)c3ccc(S(=O)(=O)N(C)C)o3)sc2c1,0.115,31.5% (inactive),54.4%
COc1ccc(Cl)cc1NC(=O)NCC#CCN1CCc2ccccc2C1,0.108,30.6% (inactive),53.9%
CCCC(=O)N1CCN(c2ccc(Nc3cc(C)ccn3)nn2)CC1,0.194,23.7% (active),43.2%
COC(=O)N1CCC(CNS(=O)(=O)c2ccc(OC(F)(F)F)cc2)CC1,0.114,39.2% (inactive),61.1%
COc1ccc(CN(CC(=O)N(C)c2ccccc2)S(=O)(=O)c2cccnc2)cc1,0.128,30.9% (inactive),52.8%
CCCCN1CC(c2nc3ccccc3n2Cc2cc(C)ccc2C)CC1=O (stereo unspecified),0.12,83.9% (active),94.4%
Cc1cccc(Nc2ccc(N3CCN(S(=O)(=O)c4cccs4)CC3)nn2)n1,0.445,13.5% (active),21.9%
Cn1nc(NC(=O)c2ccc3c(c2)OCO3)c2c1NC(=O)CC2c1cccs1 (stereo unspecified),0.101,34.8% (inactive),53.9%
Cc1noc(C2CN(S(=O)(=O)c3ccc(Cl)cc3)C2)n1,0.142,44.3% (inactive),70.8%
